Measurements: the supplement of paper PMC12350171
Where a name gives a salt, the structure may show the parent alone. A number with no mark means an inactive call.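 The calls were made as follows: active = AUC significantly below DMSO controls by Student t-fit with adjusted P under 0.01; inactive = not significantly reduced.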

System: Haemophilus parainfluenzae
Assay: growth AUC normalised to DMSO control (fraction of control); higher = less growth inhibition, active = hit call of the paper
Conditions: 20 µM
How it was run: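 After two anaerobic passages, pathogens were added at a starting OD578 of 0.01 to pre-reduced mGAM plates holding compound at 20 μM with 1% DMSO; hemin and NAD were supplemented for Haemophilus parainfluenzae. Sealed with breathable membranes, plates were read at OD578 hourly for 24 h, in three biological replicates. The trapezoidal rule, applied up to the exponential-to-stationary transition, gave the growth-curve AUC, which was normalised to DMSO controls on the same plate.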

Which “growth AUC normalised to DMSO control” value does the source give for `CC1CC(OC(=O)c2ccccc2O)CC(C)(C)C1` (centres undefined) [Homosalate] here?
Its value is 0.983.

For `CCCCC(=O)O[C@H]1CC[C@H]2[C@@H]3CCc4cc(O)ccc4[C@H]3CC[C@]12C` [Estradiol Valerate], which “growth AUC normalised to DMSO control” value is on record?
Its value is 1.06.

How did the “growth AUC normalised to DMSO control” value turn out when `CC(=O)OCC(=O)NCCCOc1cccc(CN2CCCCC2)c1` [Roxatidine acetate hydrochloride] was run?
Its value is 0.971.

`C[C@]12CC[C@@H]3c4ccc(O)cc4C[C@@H](CCCCCCCCC[S+]([O-])CCCC(F)(F)C(F)(F)F)[C@H]3[C@@H]1CC[C@@H]2O` (some centres undefined) [Fulvestrant] was tested. Which “growth AUC normalised to DMSO control” value did it give?
Its value is 1.32.

`CNCCCC12CCC(c3ccccc31)c1ccccc12` [Maprotiline hydrochloride] was tested. Which “growth AUC normalised to DMSO control” value did it give?
Its value is 0.979.

How did the “growth AUC normalised to DMSO control” value turn out when `COc1cccc2c1C(=O)c1c(O)c3c(c(O)c1C2=O)C[C@@](O)(C(=O)CO)C[C@@H]3O[C@H]1C[C@H](N)[C@H](O)[C@H](C)O1` [Doxorubicin hydrochloride] was run?
The value was 0.979.

For `Cc1c(N(C)CS(=O)(=O)O)c(=O)n(-c2ccccc2)n1C` [Dipyrone sodium salt], which “growth AUC normalised to DMSO control” value is on record?
Its value is 1.02.

`CC(C)(S)C(N)C(=O)O` (racemic) [D,L-Penicillamine] was tested. Which “growth AUC normalised to DMSO control” value did it give?
Its value is 0.981.

For `CC1(C)O[C@@H]2C[C@H]3[C@@H]4C[C@H](F)C5=CC(=O)C=C[C@]5(C)[C@H]4[C@@H](O)C[C@]3(C)[C@]2(C(=O)CO)O1` [Flunisolide], which “growth AUC normalised to DMSO control” value is on record?
Its value is 0.945.

Which “growth AUC normalised to DMSO control” value does the source give for `CC(=O)O[C@@]12CO[C@@H]1C[C@H](O)[C@@]1(C)C(=O)[C@H](O)C3=C(C)[C@@H](OC(=O)[C@H](O)[C@@H](NC(=O)OC(C)(C)C)c4ccccc4)C[C@@](O)([C@@H](OC(=O)c4ccccc4)[C@H]21)C3(C)C` [Docetaxel] here?
Its value is 1.05.

With `Cc1scc2c1N(C(=O)CN1CCN(C)CC1)c1ccccc1NC2=O` [Telenzepine dihydrochloride] as the compound, how does the “growth AUC normalised to DMSO control” value read?
Its value is 1.

How did the “growth AUC normalised to DMSO control” value turn out when `O=C(O)Cc1ccccc1Nc1c(Cl)cccc1Cl` [Diclofenac sodium] was run?
The value was 0.936.

With `CNS(=O)(=O)Cc1ccc2[nH]cc(CCN(C)C)c2c1` [Sumatriptan succinate] as the compound, how does the “growth AUC normalised to DMSO control” value read?
The value was 0.984.

`CN(C)CCC(c1ccccc1)c1ccccn1` (centres undefined) [Pheniramine maleate] was tested. Which “growth AUC normalised to DMSO control” value did it give?
Its value is 0.999.

Which “growth AUC normalised to DMSO control” value does the source give for `C/C(=C(\CCOP(=O)(O)O)SC(=O)c1ccccc1)N(C=O)Cc1cnc(C)nc1N` [Benfotiamine] here?
Its value is 0.999.

With `NCCc1ccc(O)c(O)c1` [Dopamine hydrochloride] as the compound, how does the “growth AUC normalised to DMSO control” value read?
Its value is 1.07.

How did the “growth AUC normalised to DMSO control” value turn out when `C#C[C@]1(O)CC[C@H]2[C@@H]3CCC4=C(CCC(=O)C4)[C@H]3CC[C@@]21C` [Norethynodrel] was run?
Its value is 0.989.

How did the “growth AUC normalised to DMSO control” value turn out when `CC(C)NCC(O)COc1ccc(COCCOC(C)C)cc1` (centres undefined) [Bisoprolol hemifumarate] was run?
Its value is 1.13.

Which “growth AUC normalised to DMSO control” value does the source give for `CC[N+](C)(CC)CCOC(=O)C1c2ccccc2Oc2ccccc21` [Methantheline bromide] here?
Its value is 1.04.

`NC(=O)NC1NC(=O)NC1=O` (centres undefined) [Allantoin] was tested. Which “growth AUC normalised to DMSO control” value did it give?
Its value is 0.974.

`CCCN[C@H]1CCc2nc(N)sc2C1` [Pramipexole dihydrochloride] was tested. Which “growth AUC normalised to DMSO control” value did it give?
Its value is 0.985.

With `CCOC(=O)[C@H](CCc1ccccc1)N[C@@H](C)C(=O)N1[C@H](C(=O)O)C[C@@H]2CCC[C@@H]21` [Ramipril] as the compound, how does the “growth AUC normalised to DMSO control” value read?
Its value is 1.02.

Which “growth AUC normalised to DMSO control” value does the source give for `CCOc1ccc2ccccc2c1C(=O)N[C@@H]1C(=O)N2[C@@H]1SC(C)(C)[C@@H]2C(=O)O` [Nafcillin sodium salt monohydrate] here?
Its value is 0.899.

`CC(=O)[C@H]1CC[C@H]2[C@@H]3CC=C4C[C@@H](O)CC[C@]4(C)[C@H]3CC[C@]12C` [Pregnenolone] was tested. Which “growth AUC normalised to DMSO control” value did it give?
The value was 1.01.

How did the “growth AUC normalised to DMSO control” value turn out when `CC(=O)[C@H]1CC[C@H]2[C@@H]3C[C@H](C)C4=CC(=O)CC[C@]4(C)[C@H]3[C@@H](O)C[C@]12C` [Medrysone] was run?
The value was 0.955.

`Nc1ccc(S(=O)(=O)NC(=O)c2ccccc2)cc1` [Sulfabenzamide] was tested. Which “growth AUC normalised to DMSO control” value did it give?
The value was 1.1.

How did the “growth AUC normalised to DMSO control” value turn out when `CC1Cc2ccccc2N1NC(=O)c1ccc(Cl)c(S(N)(=O)=O)c1` (centres undefined) [Indapamide] was run?
The value was 1.03.

Which “growth AUC normalised to DMSO control” value does the source give for `O=C(c1ccc(F)cc1)C1CCN(CCn2c(=O)[nH]c3ccccc3c2=O)CC1` [Ketanserin tartrate hydrate] here?
Its value is 0.928.

With `C[C@@H]1CN(c2c(F)c(N)c3c(=O)c(C(=O)O)cn(C4CC4)c3c2F)C[C@H](C)N1` [Sparfloxacin] as the compound, how does the “growth AUC normalised to DMSO control” value read?
Its value is 0.0765 (active).

How did the “growth AUC normalised to DMSO control” value turn out when `CCOC(=O)C1=C(C)NC(C)=C(C(=O)OC)C1c1cccc([N+](=O)[O-])c1` (centres undefined) [Nitrendipine] was run?
The value was 1.03.

How did the “growth AUC normalised to DMSO control” value turn out when `CC(C(=O)O)c1cccc(Oc2ccccc2)c1` (centres undefined) [Fenoprofen calcium salt dihydrate] was run?
Its value is 0.945.

With `CC1(C)O[C@@H]2C[C@H]3[C@@H]4C[C@H](F)C5=CC(=O)CC[C@]5(C)[C@H]4[C@@H](O)C[C@]3(C)[C@]2(C(=O)CO)O1` [Flurandrenolide] as the compound, how does the “growth AUC normalised to DMSO control” value read?
The value was 1.03.

Which “growth AUC normalised to DMSO control” value does the source give for `Cc1cc(=O)n(-c2ccccc2)n1C` [Antipyrine] here?
Its value is 0.988.

`Cc1onc(-c2c(Cl)cccc2Cl)c1C(=O)N[C@@H]1C(=O)N2[C@@H]1SC(C)(C)[C@@H]2C(=O)O` [Dicloxacillin sodium salt hydrate] was tested. Which “growth AUC normalised to DMSO control” value did it give?
The value was 0.893.

For `CCN(CC)CCOCCOC(=O)C1(c2ccccc2)CCCC1` [Carbetapentane citrate], which “growth AUC normalised to DMSO control” value is on record?
Its value is 1.

With `CCCc1nc2c(C)cc(-c3nc4ccccc4n3C)cc2n1Cc1ccc(-c2ccccc2C(=O)O)cc1` [Telmisartan] as the compound, how does the “growth AUC normalised to DMSO control” value read?
The value was 1.03.

`CCCNC(C)(C)COC(=O)c1ccccc1` [Meprylcaine hydrochloride] was tested. Which “growth AUC normalised to DMSO control” value did it give?
Its value is 1.03.

Which “growth AUC normalised to DMSO control” value does the source give for `Cc1cc2cc3c(C)cc(=O)oc3c(C)c2o1` [Trioxsalen] here?
Its value is 1.02.

`Nc1nc(NC2CC2)c2ncn([C@H]3C=C[C@@H](CO)C3)c2n1` [Abacavir sulfate] was tested. Which “growth AUC normalised to DMSO control” value did it give?
The value was 0.979.
